# High-throughput results from PubChem BioAssay.
# Most compounds without a hit are left out; they make up all but 19% or so of the library.
# IL1B secr inh: blocks inflammasome-driven IL-1 beta release; THP-1 LPS/ATP IL-1B secretion, AlphaLISA, 16 h; hits give low values; activity change, % at 57.5 µM; hit rate 4.7% among 360,000; in the data active = activity change below about -50%; inconclusive = mostly about -30% to -49%
#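 THP-1 cells pretreated 1 hr with compounds (up to 57.5 uM final), then stimulated with LPS (250 ng/mL final) plus ATP (1.25 mM final); secreted IL-1B measured by AlphaLISA after 16 hr, decreased signal indicating inhibition.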
# TDP1 cell noCPT: qHTS for Inhibitors of human tyrosyl-DNA phosphodiesterase 1 (TDP1): qHTS in cells in absence of CPT. DT40 Tdp1-/- hTDP1 cells, no CPT, ATP luminescence, 48 h. Potency, µM (top dose mostly 46.2 µM), for inactives: at the top dose activity change, negative = growth inhibition, actives largely listed as inhibitors. hit rate 15% among 420,000. AID 686978, 2013; also: potency is read from the fitted curve at half-maximal effect; nearly all actives have a fitted effect of over 55% in size
#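 Compound effects on proliferation are scored in DT40 Tdp1-/-;hTDP1 cells in the absence of CPT. ATP levels (CellTiter-Glo luminescence) are recorded after a ≥48 hr, 37 °C incubation.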
# DT40 TDP1 CPT: DT40-hTDP1 cell growth loss with CPT; Potency, µM (highest dose often 46.2 µM), without a hit: top-dose activity change, negative = growth inhibition, hits mostly inhibitors; chicken DT40 Tdp1-/-;hTDP1 cells + 20 nM CPT, ATP luminescence, 48 h; hit rate 12% among 420,000; AID 686979; also: potency is read from the fitted curve at half-maximal effect; nearly all actives have a fitted effect of over 55% in size
#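 Chicken DT40 Tdp1-/- cells stably complemented with human TDP1 were seeded at 400 cells/well in medium containing 20 nM camptothecin, exposed to pin-transferred compounds, and grown at 37 °C for at least 48 hr. Viability was read as ATP luminescence.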
# HT1080 IDH1KD tx: kills HT-1080 cells with IDH1 knockdown | AID 686971 | Potency, µM (top dose mostly 46.1 µM), without a hit: at the top dose activity, negative = toxicity, usual class: cytotoxic | HT-1080 IDH1 knockdown viability, ATP luminescence, 48 h | hit rate 2% among 360,000;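 also: potency is read from the fitted curve at half-maximal effect; 0% = DMSO wells and -100% = cell-free medium wells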
#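 IDH1KD HT-1080 cells, 750/well, RPMI + 5% FBS; compound pinned after 2 h settling; 48 h, 37 °C; CellTiter-Glo luminescence; % activity normalised to DMSO and no-cell wells; curves fitted, classed by r2 and efficacy.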
# ELG1 repair inh: blocks ELG1-dependent DNA repair in HEK293T cells; HEK293T ELG1-luciferase reporter, luminescence, 16 h; DNA damage induced by 5-fluorouridine; hit rate 2.3% among 330,000; AID 504467; Potency, µM (series often up to 46.1 µM), for the others: top-dose activity change, negative = inhibition, most hits filed as inhibitors; also: potency is read from the fitted curve at half-maximal effect; nearly all actives have a fitted effect of over 55% in size
#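 5-Fluorouridine DNA damage + compound/DMSO, 2,000 cells/well, 16 h, 37 °C/5% CO2. ONE-Glo, 30 min RT, luminescence. Readout = decrease in reporter signal.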
# HT1080NT lethal: kills 2HG-producing HT-1080-NT fibrosarcoma cells | HT-1080-NT fibrosarcoma viability, CellTiter-Glo ATP luminescence, 48 h | Potency, µM (doses to about 46.1 µM), for the others: at the highest dose activity, negative = less viability, most hits filed as cytotoxic | hit rate 1.6% among 360,000 | AID 686970;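 also: NT is the 2HG producing partner of a matched IDH1 knockdown line; potency is read from the fitted curve at half-maximal effect; 0% = DMSO-treated cells and -100% = media-only wells without cells; nearly all actives have a fitted effect of over 55% in size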
#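 HT-1080-NT; 750 cells/well; 5% FBS RPMI; 48 h compound, 37 degrees C; CellTiter-Glo luminescence; curve fitting and curve-class assignment.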
# Numbers without * were called inactive; ? = inconclusive; / = not tested or not shown; ! = not confirmed by another sample; [ ] = dose if it differs, or a comment. Unless noted, calls follow the shape of the dose curve; as a rule, active = well fitted curve in the direction sought with a large enough effect; inconclusive = small, poorly fitted or top-dose-only effect, or another doubt; inactive = no such curve, though single readings can be large; an effect the other way counts as inactive or inconclusive. Unless noted, % is scaled to controls: 0 for no effect and ±100 for the full control effect.
SMILES,IL1B secr inh,TDP1 cell noCPT,DT40 TDP1 CPT,HT1080 IDH1KD tx,ELG1 repair inh,HT1080NT lethal
COc1ccc(C(=O)N(c2ccccn2)C2CCCCC2)c(OC)c1,14,13%,8%,3%,-8%,6%
C[C@@H]1CC=C[C@H]2[C@H]1C(=O)N(Cc1ccccc1)[C@H]2c1ccc(-c2ccc(F)cc2)cc1F,57,13µM*,16µM*,-22%,0%,-29%
Cc1cc(O)ccc1-c1ccc2nncn2c1,27,-1%,16µM*,19%,/,-5%
Cc1ccc(C)c(NC(=O)c2ccc3c(c2)CCCN3S(C)(=O)=O)c1,/,-13%,-15%,/,/,/
CCC(=O)N(C)C[C@@H]1Oc2cc(Br)ccc2S(=O)(=O)N([C@@H](C)CO)C[C@@H]1C,-1,-4%,3%,2%,/,3%
COC(=O)C1=C(CS(=O)(=O)c2ccccc2)NC(=O)NC1c1ccccc1 (stereo not drawn),10,7%,-1%,26%,10%,30%
O=[N+]([O-])c1ccc2c(c1)-c1ccccc1C2O (stereo not drawn),?,13µM*,?,9%,/,19%
O=C(c1cccc(F)c1)N1CCC2(CCN(Cc3cc(C(F)(F)F)cc(C(F)(F)F)c3)CC2)CC1,/,18µM*,?,/,/,/
O=[N+]([O-])c1ccc(NC(=S)N/C(=N/CS(=O)(=O)c2ccccc2)c2ccccc2)cc1,-8,23µM*,?,-10%,?,0%
Clc1ccccc1-c1nn2c(-c3cc(-c4ccccc4)n[nH]3)nnc2s1,/,11µM*,13µM*,/,/,/
COCCN(Cc1cc2ccc(C)c(C)c2nc1Cl)C(=O)N1CCOCC1,?,?,?,21%,4%,0%
O=C(NCCC1=CCCCC1)C1CCC(CNS(=O)(=O)c2ccccc2)CC1 (stereo not drawn),7,?,-29%,4%,-2%,1%
COc1ccc2c(c1OC)OCC(c1ccc(OC)c(OC)c1OC)C2 (stereo not drawn),/,-9%,6%,/,/,/
N#Cc1c(-c2ccccc2)c(-c2ccccc2)n(Cc2ccco2)c1NC(=O)c1cccs1,-4,?,11µM*,-3%,-1%,-3%
S=C(NCc1ccccc1)Nc1ccc(Cl)cc1,?,?,-29%,-10%,-4%,-4%
COc1ccccc1OCC(=O)Nc1ccncc1,16,?,-23%,2%,-5%,6%
COc1cccc(N2CCN(CC(=O)N3CCN(S(=O)(=O)c4ccc(Cl)cc4)CC3)CC2)c1,5,18µM*,?,-8%,?,-12%
CCCCOc1ccc(-c2nnn(CC(=O)NCc3ccco3)n2)cc1,30,4.6µM*,4.6µM*,7.9µM*,?,7.1µM*
Cc1cc(C)n(CCNC(=O)c2cc(COc3ccc4ncccc4c3)on2)n1,2,21µM*,21µM*,-9%,?,1%
COc1ccc(CNC(=O)c2cc(Nc3ccc(C)cc3C)nc3ccccc23)cc1,/,21µM*,18µM*,/,/,/
Cc1cc(C(=O)COc2ccccc2C#N)c(C)n1C1CC1,-6,?,?,-9%,?,-11%
COc1cccc(-c2noc(CCC(=O)NCC3CCCO3)n2)c1 (stereo not drawn),12,4%,8%,12%,11%,-2%
[N-]=[N+]=NC(c1ccccc1)C(NC(=O)c1cc(C(F)(F)F)cc(C(F)(F)F)c1)c1ccccc1 (stereo not drawn),12,23µM*,?,?,/,?
Cc1cc2c(nc1C)CCCN2C[C@@H](C)O/N=C1/[C@H]2CCn3c(=O)n(-c4ccccc4)c(=O)n3[C@H]2[C@H](O)[C@@H]2O[C@H]12,-54*,?,?,-6%,-22%,0%
Cc1ccc(NC(=O)c2cccc(-n3cnnn3)c2)cc1Cl,0,-16%,-18%,-1%,-6%,-6%[9.24 µM]
SMILES,IL1B secr inh,TDP1 cell noCPT,DT40 TDP1 CPT,HT1080 IDH1KD tx,ELG1 repair inh,HT1080NT lethal
C[C@H](O)C#Cc1cnc2c(c1)C(=O)N([C@H](C)CO)C[C@@H](C)[C@@H](CN(C)Cc1ccc(-c3ccccc3)cc1)O2,-108*,1.3µM*,?,-15%,/,?
O=S(=O)(c1ccc(F)cc1)N1CCC(Oc2ccc(-n3cnnn3)cc2)CC1,/,-5%,-2%,/,/,/
O=C(NN1C(=O)c2ccccc2NC1c1ccccn1)c1ccccc1 (stereo not drawn),11,?,16µM*,12%,12%,10%
C/C(=N\NC(=S)NC1CCCCC1)c1cccs1,19,10µM*,13µM*,-14%,-30%,-14%
Cc1ccc(C)c(NC(=O)CSc2ncc3c(n2)-c2ccccc2N(Cc2ccccc2C)S3(=O)=O)c1,/,?,-26%,/,/,/
CC(C)C(=O)NCCc1nc2ccccc2n1CCOc1ccccc1,10,?,-28%,5%,1%,-2%
COC(=O)c1ccc2nc(-c3cccc(Cl)c3)c(Cc3ccccc3)n2c1,29,10µM*,21µM*,-15%,/,5%
CCOC(=O)c1c(C)[nH]c(C(=O)CSc2nnc(-c3ccncc3)n2CC)c1C,?,-24%,-2%,?,?,-10%
COc1ncc2nc(-c3ccc(F)cc3)c(=O)n(C)c2n1,/,3%,-9%,/,/,/
CCn1c2ccccc2c2cc(CN3CCN(S(=O)(=O)Cc4ccccc4)CC3)ccc21,34,15µM*,?,-11%,-19%,-18%
